Rows were chosen to be rich in hits. Some 5.5% of all compounds tested hit in one or more screens of this group.
MBNL1 CUG block = blocks human MBNL1 binding to CUG repeat RNA; 280,000 compounds, 0.036% hits; Potency, µM (titrated, usually from 57.5 µM), for inactives: at the highest dose activity change, negative = inhibition, most hits filed as inhibitors; Q9NR56; TR-FRET MBNL1-His/biotin-(CUG)12 binding, 665/545 ratio; AID 2675; active means well fitted inhibition curve with a large enough effect in the signal ratio, with a control signal flat, not every such curve was filed as active; inconclusive means small, poorly fitted or top-dose-only effect, or effect the other way, or a change in a side signal; inactive means no such curve, though single readings can be large or run the other way; the % refers to the signal ratio; further: potency means the concentration at half of the fitted maximal effect; on the % scale 0 is the no-effect control and ±100 the full control effect
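MBNL1-His + Biotin-(CUG)12, cpd titration 92 nM–58 uM; Tb anti-His Ab 0.055 ng/ul, SA-XL665 5 nM (final); 60 min RT; ratiometric 665/545 nm, Ex 340 nm; normalized to buffer and full-complex controls.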
Six1-Eya2 blk = Six1/Eya2 interaction inhibition; AlphaScreen GST-Six1/His-Eya2 binding, biochemical; active compounds read low; activity change, % (test concentration not listed); 360,000 compounds, 0.56% hits; AID 651725; in the data active means activity change below about -65%; inconclusive means mostly about -30% to -63%; further: on the % scale 0 is the no-effect control and ±100 the full control effect
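Six1/Eya2 binding was read as AlphaScreen signal after compounds were pinned into GST-Six1 plus His-tagged Eya2 (5X stock 250/500 nM) in pH 8.0 Tris/NaCl/TCEP buffer, beads added, then incubated 1 h, 37 C, dark.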
Gal4-VP16 FLuc = inhibits Gal4-VP16 luciferase reporter, ROR gamma counter-screen | Drosophila S2 Gal4-VP16 UAS-luciferase, luminescence, 20 h | Potency, µM (series often up to 53.6 µM), without a hit: top-dose activity, negative = inhibition, usual class: inhibitors | 310,000 compounds, 3.5% hits | AID 2546;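 further: Gal4-VP16 expression switched on by copper sulfate through the metallothionein promoter; potency means the concentration at half of the fitted maximal effect; on the % scale 0 is the no-effect control and ±100 the full control effect; nearly all actives have a fitted effect of over 50% in size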
CBFb RUNX1 block = inhibitors of human CBF-beta and RUNX1 interaction | AlphaScreen CBFb-His/RUNX1-biotin binding, biochemical | 230,000 tested, under 10 active | Potency, µM (series often up to 59.8 µM), for the others: at the top dose activity, negative = inhibition, usual class: inhibitors; further: % of control where 0% means no effect
Target sequence (Q01196 whole entry, looked up): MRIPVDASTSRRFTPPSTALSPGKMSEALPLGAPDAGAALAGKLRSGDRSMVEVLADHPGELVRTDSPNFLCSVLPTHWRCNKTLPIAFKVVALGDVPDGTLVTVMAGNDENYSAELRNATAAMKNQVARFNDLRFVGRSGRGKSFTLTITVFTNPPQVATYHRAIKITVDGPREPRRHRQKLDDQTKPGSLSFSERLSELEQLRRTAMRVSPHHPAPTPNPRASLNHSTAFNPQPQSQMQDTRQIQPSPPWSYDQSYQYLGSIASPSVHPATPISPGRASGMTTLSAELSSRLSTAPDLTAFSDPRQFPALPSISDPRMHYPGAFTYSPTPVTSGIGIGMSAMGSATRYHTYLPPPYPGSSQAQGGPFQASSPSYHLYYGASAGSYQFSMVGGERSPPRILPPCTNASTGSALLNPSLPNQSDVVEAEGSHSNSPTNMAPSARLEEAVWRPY
Target sequence (Q13951 whole entry, looked up): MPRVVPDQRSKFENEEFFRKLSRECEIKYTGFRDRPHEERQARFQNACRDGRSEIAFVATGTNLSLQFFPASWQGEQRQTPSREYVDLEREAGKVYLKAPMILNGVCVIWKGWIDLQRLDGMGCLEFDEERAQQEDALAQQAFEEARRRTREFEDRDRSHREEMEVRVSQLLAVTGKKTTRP
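AlphaScreen binding: CBFb-His and RUNX1-biotin (30 nM each) preincubated 20 min, compound added for 15 min, then nickel and streptavidin beads for 90 min, all at room temperature. Disruption of the interaction by any mechanism counts as activity.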
RORg inh = inhibitors of mouse ROR gamma transcriptional activity; Potency, µM (top dose mostly 53.6 µM), without a hit: at the top dose activity change, negative = inhibition, most hits filed as inhibitors; 310,000 compounds, 5.4% hits; Drosophila S2 Gal4-RORgamma UAS-luciferase reporter, 20 h; P51450; AID 2551; further: potency means the concentration at half of the fitted maximal effect; on the % scale 0 is the no-effect control and ±100 the full control effect; nearly all actives have a fitted effect of over 60% in size
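Using a luciferase readout, inhibitors were identified by reduced reporter activity in Drosophila cells coexpressing a copper-inducible Gal4–ROR gamma fusion and UAS-driven Photinus luciferase, incubated 20 hr after 700 uM copper sulfate.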
CtBP-E1A inh = blocks the CtBP interaction with E1A; AlphaScreen GST-E1A/His-CtBP binding, 1536-well; active compounds read low; activity change, % (test concentration not listed); 340,000 compounds, 0.49% hits; AID 651724; in the data active means activity change below about -65%; inconclusive means mostly about -30% to -63%; further: on the % scale 0 is the no-effect control and ±100 the full control effect
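Steps: dispense buffer (Tris pH 8.0, NaCl 300 mM, TCEP 1 mM, BSA, Tween 20); add 5X protein mix (GST-E1A, His-CtBP, 125 nM each); pin 23 nL compound; 2 h at 37 °C, dark; add 5X beads (50 ug/mL); 1 h; read.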
The depositor's hits bear a star; ? = inconclusive; . = not tested or not shown; ! = not active in a repeat; [ ] = dose if it differs, or a comment. Unless noted, the call rests on the fitted dose curve; in most records, active means well fitted curve in the direction sought with a large enough effect; inconclusive means small, poorly fitted or top-dose-only effect, or another doubt; inactive means no such curve, though single readings can be large; an effect the other way counts as inactive or inconclusive.

SMILES	MBNL1 CUG block	Six1-Eya2 blk	Gal4-VP16 FLuc	CBFb RUNX1 block	RORg inh	CtBP-E1A inh
C[C@H](NC(=O)c1cc2cc(Cl)ccc2n1C)C(=O)N[C@@H](Cc1ccccc1)C(=O)O	-3.3%	-5.2	-3.0%	.	2.4%	-2.8
COc1ccc(NC(=O)C2CCCN(S(=O)(=O)c3ccc4c(c3)CCCN4C(C)=O)C2)cc1 (configuration not stated)	-5.1%	-7.3	-9.6%	.	5.6%	-6.4
O=C(c1ccc(C(F)(F)F)cc1)N1CCN(S(=O)(=O)c2ccc3c(c2)OCCCO3)CC1	3.7%	9.0	-4.0%	.	12.6µM*	-13.9
CCc1nn(CC(=O)NCCCN2CCN(CC)CC2)c(=O)c2cc3occc3n12	7.8%	-0.6	-4.3%	.	-28.7%	0.2
COc1ccc2c(c1OC)C(=O)N(c1ccc(OCc3ccccc3)cc1)C2=O	-3.9%	6.6	5.4%	.	5.8%	-2.4
C/C(CC(=O)Nc1ccc(Cl)c(C(F)(F)F)c1)=N\NC(=O)c1ccccc1O	.	-23.4	?	-7.1%	?	-19.1
O=[N+]([O-])c1cccc(-c2nnnn2-c2cccc(F)c2)c1	.	5.1	.	.	.	-1.5
c1csc(C2CCCN2c2nc3nonc3nc2NC2CC2)n1 (configuration not stated)	3.7%	-1.1	10µM*	-5.5%	5.01µM*	-1.2
CCC1CCCCN1C(=S)NC(=O)c1cccc([N+](=O)[O-])c1 (configuration not stated)	?	2.0	-89.0%	.	0.282µM*	1.5
O=Cc1cccc(OCc2cccc3ccccc23)c1	-2.0%	13.2	-6.5%	.	5.3%	13.7
COc1cccc(CNC(=O)CC(NC(=O)c2ccccc2)c2ccccc2)c1 (configuration not stated)	.	3.2	.	.	.	8.4
C/C(=N\Nc1ncnc2sc(C)c(C)c12)c1ccccn1	5.6%	-73.4*	0.794µM*	.	0.398µM*	-94.0*
Cc1cc(C)nc(Nc2ncc(O)n2-c2ccc(C)c(Cl)c2)n1	1.3%	2.3	?	3.9%	11.2µM*	0.1
Cc1cc(C)c2cc3c(N)c(C(=O)Nc4c(C)[nH]c(=O)[nH]c4=O)sc3nc2c1	?	-71.5*	-2.4%	-0.6%	16.4%	-14.4
Cc1cc(NC(=O)c2ccccc2F)n(-c2nc3ccccc3[nH]2)n1	1.4%	-0.3	4.47µM*	6.8%	1.12µM*	-4.2
Cc1ccc(NC(=S)NCCN(C2CCCCC2)C2CCCC2)cc1	-8.9%	-5.7	-5.9%[10 µM]	9.1%	11.2µM*	.
O=C(Nc1cccc(C(F)(F)F)c1)Nc1nnc([C@H]2C[C@H](O)[C@@H](CO)O2)s1	.	-11.6	.	.	.	-5.8
CCNC(=O)C1(C)CCN1CCS(=O)(=O)c1ccc(C)cc1 (configuration not stated)	.	3.2	.	.	.	0.5
N#Cc1c(SCC(=O)Nc2nncs2)sc2c(O)cc(=O)[nH]c12	?	?	2.8%	.	1.7%	-82.4*
Fc1ccccc1NC(=S)NCc1ccccc1	-15.9%	-2.0	?	.	?	3.0
Cc1ccc(S(=O)(=O)Nc2cccc(-c3ccc(N4CCCCCC4)nn3)c2)cc1	68.0%	-6.8	-5.7%	.	13.4%	.
CN(C)/C=N/C(=S)Nc1ccc(Cl)cc1	-4.3%	-2.0	-10.0%[10 µM]	-2.8%	6.31µM*	-23.6
N#C/C(=C(/O)COC(=O)CSc1ccc(Cl)cc1)c1nc2ccccc2[nH]1	33.1%	-7.0	11.2µM*	-8.2%	10µM*	-16.8
COc1cccc(CNC(=S)NC2CCCC2)c1	-10.4%	-5.7	10µM*	-2.2%	10µM*	5.1
COC(=O)N1CCC2(CCN(C(=O)Nc3ccccc3)CC2)CC1	.	.	-11.9%	.	3.1%	.
SMILES	MBNL1 CUG block	Six1-Eya2 blk	Gal4-VP16 FLuc	CBFb RUNX1 block	RORg inh	CtBP-E1A inh
Cc1ccnc(SCC(=O)c2cccc([N+](=O)[O-])c2)n1	?	1.6	-5.6%	-1.2%	-6.7%	-4.4
Cn1c(SCC(=O)NCC2CCCO2)nnc1-c1ccc(Cl)cc1 (configuration not stated)	.	5.8	.	.	.	.
Cc1c(CCC(=O)N2CCC(C(=O)O)CC2)c(=O)oc2cc3oc4c(c3cc12)CCCC4	27.3%	-1.4	?	.	?	-7.9
COc1ccc(CCN(C)C(=S)Nc2ccc(SC(F)F)cc2)cc1OC	-4.0%	0.4	?	.	20µM*	-7.2
O=C(Nc1nnc(-c2ccc(Cl)cc2)o1)C1CCCCC1	0.0%	-14.5	-9.2%	4.9%	-1.5%	-0.9
CC(C)(C)NC(=S)Nc1ccc(Nc2ccccc2)cc1	-8.8%	?	7.08µM*	?	1.78µM*	-17.8
COc1cc(C)nc(-n2nc(C)cc2OC)n1	4.6%	7.8	?	4.4%	3.16µM*	-19.0
Cn1c(/C=C/c2cccc([N+](=O)[O-])c2)c([N+](=O)[O-])c(=O)n(C)c1=O	?	-21.7	?	.	15.8µM*	-3.5
CCOc1ccc(NC(=O)Cn2sc3nc(C)cc(C)c3c2=O)cc1	1.4%	-27.8	11.2µM*	2.9%	?	-12.9
COc1ccc(C(=O)N/C(=C\c2ccccc2)C(=O)Nc2ccccc2C(=O)O)cc1	.	-2.9	.	.	.	-4.8
COc1cc(CC(=O)Nc2c(-c3ccccc3)[nH][nH]c2=O)cc(OC)c1	.	-0.7	.	.	.	-15.0
O=Cc1ccc(F)c([B-](F)(F)F)c1	.	8.8	.	.	.	-4.3
CCNC(=S)NNC(=O)c1cc(-c2cccc(OCC)c2)nc2ccccc12	7.2%	-10.5	?	-9.4%	12.6µM*	6.0
COc1cccc(CC(=O)OC(C)C(=O)Nc2ncc(Cl)cc2Cl)c1 (configuration not stated)	.	12.4	.	.	.	0.8
O=c1c2ccccc2sn1-c1ccccc1	-4.3%	-0.9	2.82µM*	-0.7%	3.55µM*	-3.8
